# Source: PubChem (National Center for Advancing Translational Sciences (NCATS))
# FUS yeast rescue – rescues growth of FUS-expressing yeast | S. cerevisiae FUS-expressing, growth rescue, OD600, 24 h | Potency, µM (highest dose often 76.6 µM), actives largely listed as activators | 390,000 tested, 0.24% active | AID 1347120; also: nearly all actives have a fitted effect of over 55% in size
#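 Read-out: OD at 600 nm after 24hr at 30C, reporting rescue of FUS-induced yeast toxicity. Cells at OD 0.005 in galactose (2%) minimal medium; compounds tested in a dilution series; CP55940 titration from 92uM final as control.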
# Abeta rescue – restores growth of yeast expressing A-beta42 peptide; 410,000 tested, 0.063% active; Potency, µM (doses to about 46.1 µM), usual class: activators; yeast expressing A-beta42, growth rescue, OD600, 48 h; response scale: 0% DMSO, 100% iron-clioquinol control; also: nearly all actives have a fitted effect of over 55% in size
#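 Yeast A-beta toxicity model in growth medium with pinned compounds, 48 h at 30 C; growth read as absorbance at 600 nm. Normalized to FeCl3/clioquinol equimolar mix (positive) and DMSO (negative).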
# Mito fusion yeast – mitochondrial division inhibition or fusion activation. Potency, µM (titrated, usually from 46.1 µM), usual class: activators. 320,000 tested, 0.23% active. S. cerevisiae fusion-defective mutant growth rescue, CellTiterGlo 48 h; also: nearly all actives have a fitted effect of over 45% in size
#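 Growth-rescue viability read-out: after 48 h at the non-permissive 37C in glycerol/ethanol YPEG, yeast mitochondrial fusion mutants are measured by CellTiterGlo luminescence; compounds (23 nl pinned per well) restoring growth score as division inhibitors or fusion activators.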
# TDP43 rescue – inhibitors of TDP-43 toxicity in yeast. Potency, µM (doses to about 46.1 µM), most hits filed as activators. AID 652104. TDP-43 expressing yeast growth rescue, BacTiter-Glo, 24 h. 410,000 tested, 1.8% active; also: nearly all actives have a fitted effect of over 50% in size
#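 Yeast expressing TDP-43 (pregrown in raffinose, seeded at OD600=0.02 in galactose medium) exposed to compounds 24 hr at 30 deg C. Growth read by BacTiter-Glo luminescence; rescue of toxicity appears as increased signal.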
# aSyn yeast inh – rescues yeast growth from alpha-synuclein toxicity. Yeast expressing alpha-synuclein, growth rescue, BacTiter-Glo, 24 h. Potency, µM (highest dose often 46.1 µM), hits mostly activators. 370,000 tested, 0.14% active; also: nearly all actives have a fitted effect of over 65% in size
#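 Readout is rescue of growth in alpha-synuclein-expressing yeast, so inhibitors of toxicity appear as activators. Growth after 24 hr at 30 deg C in galactose medium is quantified by luminescence.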
# Numbers stand for hits; i = inactive; ? = inconclusive; nt = not tested or not shown; [ ] = dose if it differs, or a comment. Rows were chosen to be rich in hits. Some 2.2% of all compounds tested hit in one or more screens of this group. Calls follow the shape of the dose curve; as a rule, active = well fitted curve in the direction sought with a large enough effect; inconclusive = small, poorly fitted or top-dose-only effect, or another doubt; inactive = no such curve, though single readings can be large; an effect the other way counts as inactive or inconclusive.
SMILES,FUS yeast rescue,Abeta rescue,Mito fusion yeast,TDP43 rescue,aSyn yeast inh
O=S(=O)(NC1c2cccc3cccc(c23)C1Sc1ncccn1)c1ccccc1 (stereo not drawn),i,i,?,22µM,i
CC(C)(C)N1C(=O)c2ccccc2NC(=O)N1Cc1ccccc1,i,i,i,i,i
CCCCCC(=O)NNC(=S)NC(=O)c1cccc([N+](=O)[O-])c1,nt,?,i,?,16µM
O=C(CCCc1cccs1)Nc1nc2c(s1)CCCC2,i,?,i,13µM,i
c1cncc(-c2nc(-c3cccs3)cs2)c1,i,i,i,i,i
CCOC(=O)CSC1=NC(=O)/C(=C/c2ccc(Br)cc2)S1,i,i,i,11µM,i
O=C(COc1cc(F)ccc1[N+](=O)[O-])NCCCc1ccccc1,i,i,i,13µM,i
N/C(=N\OC(=O)c1ccccc1)c1ccccn1,i,i,i,i[0.397 µM],i
C=CCN1C(=O)[C@H](CC(=O)NCC2CCCCC2)[C@@]2(C(=O)OCC)CCCC=C12,i,nt,nt,nt,nt
COC(=O)[C@]12C[C@H](CC(=O)NCc3ccc(OC)c(OC)c3)C(=O)N(CCC3=CCCCC3)C1=C[C@H](C1CCCC1)O[C@@H]2C,14.1µM,nt,nt,nt,nt
Cc1nn(C)c2ncc(C(=O)c3ccccc3O)cc12,i,i,i,i,i
COc1cccc(CNC(=O)c2c(C)nn(-c3ccc(F)cc3)c2-n2cccc2)c1,i,i,nt,?,i
Cc1cc(=O)n(CC(=O)N2CCN(c3ccc(F)cc3)CC2)c2c1c(C)nn2C,i,i,nt,11µM,nt
Cc1cc(C)nc(Nc2ccccc2Br)n1,nt,i,i,i,i
Cc1nc2ccc(C(=O)OC(C)C(=O)c3c(C)[nH]c4ccccc34)cc2nc1C (stereo not drawn),nt,nt,nt,nt,i
N#Cc1cccc(Cn2ccc3ccc(-c4ccc5ccn(Cc6cccc(C#N)c6)c5c4)cc32)c1,i,nt,nt,nt,nt
O=S(=O)(O)c1ccc(SCc2ccccc2)nc1,i,i,nt,i,i
COc1cccc(N(C(=O)CNC(=O)c2ccco2)C(C(=O)NC2CCCC2)c2cccnc2)c1 (stereo not drawn),i,i,i,i,i
COc1ccc(C(C(=O)N(C)C2CCCC2)N(Cc2ccc(F)cc2)C(=O)c2cc(C)[nH]n2)cc1OC (stereo not drawn),i,nt,nt,nt,nt
CCOC(=O)N/N=C/c1ccc(OCCSc2ccc(Cl)cc2)c(OC)c1,i,i,i,i,i
Cc1ccc(NC(=O)COC(=O)c2cc(Cl)ccc2[N+](=O)[O-])cc1,nt,i,i,18µM,i
O=C(/C=C/c1c(Cl)cccc1Cl)N1CCN(c2ncccn2)CC1,i,i,i,11µM,?
Cc1cc(C(=O)N2CCN(c3cccc(Cl)c3)CC2)c2c(C)nn(-c3ccccc3Cl)c2n1,?,i,nt,20µM,nt
C[C@H]1C2CC(OC(=O)Nc3cccc(Cl)c3)C(C2)[C@H]2CCCCN21 (stereo partly drawn),i,nt,nt,nt,nt
OC(CN1CCN(c2ccc(F)cc2)CC1)c1ccc(Cl)cc1 (stereo not drawn),i,i,i,i,i
SMILES,FUS yeast rescue,Abeta rescue,Mito fusion yeast,TDP43 rescue,aSyn yeast inh
CC1CCN(S(=O)(=O)c2ccc(C(=O)Nc3nnc(C4CC4)o3)cc2)CC1,?,13µM,i,?,18µM
Cc1cccc(/C(N)=N/OC(=O)c2ccc(Br)o2)c1,nt,i,i,4.5µM,i
Cc1cc(-c2ccc(C)c(S(=O)(=O)NCc3cccc(Br)c3)c2)on1,?,i,i,35µM,i
Nc1nc(Cl)nc2c1ncn2C1CCC(CO)O1 (stereo not drawn),i,i,nt,i,i
C=C[C@@]1(C)C[C@H](OC(=O)CSC(C)(C)CNC(=O)[C@@H](N)C(C)C)[C@@]2(C)C(C)CC[C@@]3(CCC(=O)[C@@H]32)[C@H](C)[C@H]1O (stereo partly drawn),nt,nt,nt,nt,i
Cc1ccc(Cl)cc1-n1ncc2c(NC3CCCCC3)ncnc21,i,i,nt,13µM,nt
CCOc1ccc(CCNC(=O)c2cc3ccsc3n2C)cc1OCC,i,nt,nt,nt,nt
CCC(=O)NC(=S)Nc1cccc(NC(=O)c2ccccc2Cl)c1,i,i,i,14µM,i
CCC(=O)NNC(=S)NC(=O)c1ccc(C)cc1,i,?,i,20µM,?
Cc1nc(-n2[nH]c3c(c2=O)CCCC3)[nH]c(=O)c1Cc1ccccc1,?,?,i,10µM,?
Cc1ccc(-n2ncc(C(=O)NCc3cccs3)c2C2CCN(C(=O)OC(C)(C)C)CC2)cc1C,20µM,i,nt,i,nt
COc1cccc(-c2cnc3c(NC=O)cc(-c4cc(OC)c(OC)c(OC)c4)cn23)c1,28.2µM,i,nt,?,i
COc1ccc(C2=NS(=O)(=O)N(C)C(C(=O)N3CCC(C)CC3)=C2)cc1,i,i,i,i,i
O=C(CSc1nnc(-c2cccnc2)n1Cc1ccco1)Nc1ccc(F)cc1Cl,i,nt,nt,nt,nt
COc1cccc(NC(=O)COC(=O)/C=C/c2c(C)nn(-c3ccccc3)c2C)c1,i,i,i,20µM,i
CC(=O)N[C@H]1C[C@@H]2O[C@H](CO)CC[C@@H]2O[C@@H]1CCc1ccc(-c2ccc(F)cc2)cc1,i,nt,nt,nt,nt
Cc1ccc(NC(=O)C2CCN(c3cnccn3)CC2)cc1,i,i,i,i,i
Cc1cc(NS(=O)(=O)C2CCN(C(=O)Cc3ccc(Cl)c(Cl)c3)CC2)no1,i,nt,nt,nt,nt
CCc1nc2c(OCCC3CCCCC3)cccn2c1N(C)C(=O)c1ccc(OC)cc1,22µM,i,nt,i,i
Cc1cc(/C=C2\SC(=S)NC2=O)c(C)n1-c1cccc(O)c1,i,i,i,i,i
CC(=O)N[C@@H]1C[C@@H]2O[C@H](CO)CC[C@@H]2O[C@@H]1CCc1ccc(C#CC2(O)CCCC2)cc1,i,nt,nt,nt,nt
O=C(NCc1nc2ccccc2[nH]1)C1=C[C@@H](c2ccc(C(F)(F)F)cc2)C[C@@H](OCCCCO)O1,?,i,nt,i,i
Cc1cc(Nc2ccccc2F)n2nc(Cc3ccc(Cl)cc3)nc2n1,i,i,nt,i,nt
O=C(N/N=C/c1cc([N+](=O)[O-])ccc1O)Nc1ccccc1,i,i,i,i[9.22 µM],i
C#CCOCCOCCOCCNc1nc(N2CCN(C(=O)CCCCCCCCCCNC(=O)[C@H](CCC(=O)O)n3cc(CCCCCN)nn3)CC2)nc(N2CCN(C(=O)CCCCCCCCCCNC(=O)[C@@H]([C@H](C)O)n3cc(C)nn3)CC2)n1,12.6µM,i,i,i,i
SMILES,FUS yeast rescue,Abeta rescue,Mito fusion yeast,TDP43 rescue,aSyn yeast inh
CCOC(=O)c1c(-c2cccc([N+](=O)[O-])c2)csc1N,?,i,i,18µM,i
COc1ccc2ccccc2c1C=NNC(=O)c1cc(-c2ccc(C)c(C)c2)n[nH]1,i,nt,nt,nt,nt
COc1ccc(-c2csc(C(O)c3ccc(F)c(OC)c3)n2)cc1 (stereo not drawn),?,?,nt,22µM,18µM
COc1cccc(Cn2c(Cn3c(-c4cnccn4)nc4ccccc43)nc3ccccc32)c1,i,i,nt,i,i
O=C(Nc1ccc(Br)cc1)c1ccc(F)c(S(=O)(=O)NCc2cccs2)c1,i,?,?,20µM,?
CCOC(=O)CC(NC(=O)CCc1c(C)nc2c(-c3ccccc3)c(C)nn2c1C)c1ccc(C)cc1 (stereo not drawn),?,i,nt,i,nt
CC(Oc1ccccc1)C(=O)Nc1nc(-c2ccncc2)cs1 (stereo not drawn),i,i,i,i,i
COCCNC(=O)c1ccccc1NC(=O)CSc1ccc(C)cc1,i,i,i,i,i
